Test results: the supplement of paper PMC12645437, “Orthogonal IMiD-Degron Pairs Induce Selective Protein Degradation in Cells” (ACS Chemical Biology, 2025)
The full ranking holds about 8,300 sequences; the median of “log2 fold change of degron read counts, EGFP-low vs EGFP+ sorted cells (limma voom), compound-induced degradation” is about -1.1, and the highest 2% start at about 3.2. The list comes from a sample in which the highest values are over-represented; it also holds similar and randomly drawn sequences.

Target: T1, CRBN, Q96SW2
T1 chain: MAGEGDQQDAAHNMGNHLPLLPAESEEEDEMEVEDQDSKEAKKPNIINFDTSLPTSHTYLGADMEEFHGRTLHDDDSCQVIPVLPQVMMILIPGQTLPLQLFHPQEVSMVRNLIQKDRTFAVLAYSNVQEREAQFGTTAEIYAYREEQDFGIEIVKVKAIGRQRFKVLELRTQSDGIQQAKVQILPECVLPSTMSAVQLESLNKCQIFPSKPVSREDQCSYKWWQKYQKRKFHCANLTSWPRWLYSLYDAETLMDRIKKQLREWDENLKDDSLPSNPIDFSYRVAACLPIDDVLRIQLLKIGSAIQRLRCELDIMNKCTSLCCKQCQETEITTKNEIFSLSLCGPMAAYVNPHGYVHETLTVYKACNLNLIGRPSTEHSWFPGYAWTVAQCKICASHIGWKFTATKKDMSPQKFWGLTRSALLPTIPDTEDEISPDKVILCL
Assay: log2 fold change of degron read counts, EGFP-low vs EGFP+ sorted cells (limma voom), compound-induced degradation; higher = more compound-induced degradation of the degron-EGFP fusion; degrons are variants of IKZF1/3 zinc finger 2; compound dose not given here
Settings: Jurkat, 18 h

[1] = compound: compound 19 (5-tert-butyl-thalidomide)
[2] = compound: compound 22 (5-morpholino-thalidomide)
[3] = compound: compound 33 (diphenyl IMiD analogue)
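Also: pooled lentiviral library of zinc finger degron-EGFP fusions in mCherry-positive Jurkat cells, FACS-sorted after compound exposure, with degron abundance counted by next-generation sequencing.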

FCCNQCGREFTQKGNLLRHIKL [46F_47C_49N_50Q_52G_53R_54E_55F_67L_, Q9UKT9]
log2 fold change of degron read counts [1]: -3.21 | log2 fold change of degron read counts [2]: -3.01 | log2 fold change of degron read counts [3]: -3.16 | log2 fold change of degron read counts (compound: thalidomide): -3.5

FYCDVCGAIFTQKGNLLRHIKL [46F_47Y_49D_50V_52G_53A_54I_55F_67L_, Q9UKT9]
log2 fold change of degron read counts [1]: 0.745 | log2 fold change of degron read counts [2]: 0.688 | log2 fold change of degron read counts [3]: -0.626 | log2 fold change of degron read counts (compound: thalidomide): -1.86

LYCEICGFWCTQKGNLLRHIKL [46L_47Y_49E_50I_52G_53F_54W_55C_67L_, Q9UKT9]
log2 fold change of degron read counts [1]: 1.69 | log2 fold change of degron read counts [2]: 1.16 | log2 fold change of degron read counts [3]: 1.94 | log2 fold change of degron read counts (compound: thalidomide): 0.136

FNCEICGAGFTQKGNLLRHIKL [46F_47N_49E_50I_52G_53A_54G_55F_67L_, Q9UKT9]
log2 fold change of degron read counts [1]: 3.46 | log2 fold change of degron read counts [2]: 0.722 | log2 fold change of degron read counts [3]: -0.0429 | log2 fold change of degron read counts (compound: thalidomide): -0.254

FNCEQCGAGFTQKGNLLRHIKL [46F_47N_49E_50Q_52G_53A_54G_55F_67L_, Q9UKT9]
log2 fold change of degron read counts [1]: -0.14 | log2 fold change of degron read counts [2]: -2.54 | log2 fold change of degron read counts [3]: -2.33 | log2 fold change of degron read counts (compound: thalidomide): -2.8

FDCEICGAGFTQKGNLLRHIKL [46F_47D_49E_50I_52G_53A_54G_55F_67L_, Q9UKT9]
log2 fold change of degron read counts [1]: 1.89 | log2 fold change of degron read counts [2]: -1.13 | log2 fold change of degron read counts [3]: -0.599 | log2 fold change of degron read counts (compound: thalidomide): -0.0656

FTCEICGAGFTQKGNLLRHIKL [46F_47T_49E_50I_52G_53A_54G_55F_67L_, Q9UKT9]
log2 fold change of degron read counts [1]: 2.35 | log2 fold change of degron read counts [2]: 2.19 | log2 fold change of degron read counts [3]: 2.28 | log2 fold change of degron read counts (compound: thalidomide): 2.27

FFCEICGAGFTQKGNLLRHIKL [46F_47F_49E_50I_52G_53A_54G_55F_67L_, Q9UKT9]
log2 fold change of degron read counts [1]: 3.51 | log2 fold change of degron read counts [2]: 2.9 | log2 fold change of degron read counts [3]: 1.61 | log2 fold change of degron read counts (compound: thalidomide): 0.677

FICEICGAGFTQKGNLLRHIKL [46F_47I_49E_50I_52G_53A_54G_55F_67L_, Q9UKT9]
log2 fold change of degron read counts [1]: 0.51 | log2 fold change of degron read counts [2]: 2.54 | log2 fold change of degron read counts [3]: 1.87 | log2 fold change of degron read counts (compound: thalidomide): 2.76

FHCEICGAGFTQKGNLLRHIKL [46F_47H_49E_50I_52G_53A_54G_55F_67L_, Q9UKT9]
log2 fold change of degron read counts [1]: 3.51 | log2 fold change of degron read counts [2]: 1.13 | log2 fold change of degron read counts [3]: 1.93 | log2 fold change of degron read counts (compound: thalidomide): -0.622

FRCEICGAGFTQKGNLLRHIKL [46F_47R_49E_50I_52G_53A_54G_55F_67L_, Q9UKT9]
log2 fold change of degron read counts [1]: 2.78 | log2 fold change of degron read counts [2]: 1.83 | log2 fold change of degron read counts [3]: 2.46 | log2 fold change of degron read counts (compound: thalidomide): 1.7

FACEICGAGFTQKGNLLRHIKL [46F_47A_49E_50I_52G_53A_54G_55F_67L_, Q9UKT9]
log2 fold change of degron read counts [1]: 3.75 | log2 fold change of degron read counts [2]: 1.86 | log2 fold change of degron read counts [3]: 0.304 | log2 fold change of degron read counts (compound: thalidomide): 0.339

FWCNICGAFFTQKGNLLRHIKL [46F_47W_49N_50I_52G_53A_54F_55F_67L_, Q9UKT9]
log2 fold change of degron read counts [1]: 1.6 | log2 fold change of degron read counts [2]: 2.32 | log2 fold change of degron read counts [3]: 0.971 | log2 fold change of degron read counts (compound: thalidomide): -0.294

FKCNVCGASFTQKGNLLRHIKL [46F_47K_49N_50V_52G_53A_54S_55F_67L_, Q9UKT9]
log2 fold change of degron read counts [1]: -1.29 | log2 fold change of degron read counts [2]: -2.06 | log2 fold change of degron read counts [3]: -3.02 | log2 fold change of degron read counts (compound: thalidomide): -1.88

FFCNQCGRKFTQKGNLLRHIKL [46F_47F_49N_50Q_52G_53R_54K_55F_67L_, Q9UKT9]
log2 fold change of degron read counts [1]: -2.1 | log2 fold change of degron read counts [2]: -2.17 | log2 fold change of degron read counts [3]: -2 | log2 fold change of degron read counts (compound: thalidomide): -2.57

FRCPVCGAFFTQKGNLLRHIKL [46F_47R_49P_50V_52G_53A_54F_55F_67L_, Q9UKT9]
log2 fold change of degron read counts [1]: -0.609 | log2 fold change of degron read counts [2]: -0.0858 | log2 fold change of degron read counts [3]: 1.19 | log2 fold change of degron read counts (compound: thalidomide): 1.19

LKCNQCGFCCTQKGNLLRHIKL [46L_47K_49N_50Q_52G_53F_54C_55C_67L_, Q9UKT9]
log2 fold change of degron read counts [1]: -2.31 | log2 fold change of degron read counts [2]: -2.82 | log2 fold change of degron read counts [3]: -2.5 | log2 fold change of degron read counts (compound: thalidomide): -1.52

LFCEICGFDCTQKGNLLRHIKL [46L_47F_49E_50I_52G_53F_54D_55C_67L_, Q9UKT9]
log2 fold change of degron read counts [1]: -1.8 | log2 fold change of degron read counts [2]: -2.4 | log2 fold change of degron read counts [3]: -2.23 | log2 fold change of degron read counts (compound: thalidomide): -1.77

FICNQCGACFTQKGNLLRHIKL [46F_47I_49N_50Q_52G_53A_54C_55F_67L_, Q9UKT9]
log2 fold change of degron read counts [1]: -2.25 | log2 fold change of degron read counts [2]: -1.71 | log2 fold change of degron read counts [3]: -0.536 | log2 fold change of degron read counts (compound: thalidomide): -1.25

FKCPICGHAFTQKGNLLRHIKL [46F_47K_49P_50I_52G_53H_54A_55F_67L_, Q9UKT9]
log2 fold change of degron read counts [1]: -2.73 | log2 fold change of degron read counts [2]: -2.8 | log2 fold change of degron read counts [3]: -3.02 | log2 fold change of degron read counts (compound: thalidomide): -2

FHCPICGHWFTQKGNLLRHIKL [46F_47H_49P_50I_52G_53H_54W_55F_67L_, Q9UKT9]
log2 fold change of degron read counts [1]: -1.67 | log2 fold change of degron read counts [2]: -2.48 | log2 fold change of degron read counts [3]: -1.12 | log2 fold change of degron read counts (compound: thalidomide): -1.62

FGCEICGAGFTQKGNLLRHIKL [46F_47G_49E_50I_52G_53A_54G_55F_67L_, Q9UKT9]
log2 fold change of degron read counts [1]: 2.12 | log2 fold change of degron read counts [2]: 0.308 | log2 fold change of degron read counts [3]: 1.02 | log2 fold change of degron read counts (compound: thalidomide): -0.108

FYCEICGAGFTQKGNLLRHIKL [46F_47Y_49E_50I_52G_53A_54G_55F_67L_, Q9UKT9]
log2 fold change of degron read counts [1]: 3.64 | log2 fold change of degron read counts [2]: 3.17 | log2 fold change of degron read counts [3]: 2.39 | log2 fold change of degron read counts (compound: thalidomide): 0.707

FECEICGAGFTQKGNLLRHIKL [46F_47E_49E_50I_52G_53A_54G_55F_67L_, Q9UKT9]
log2 fold change of degron read counts [1]: 1.97 | log2 fold change of degron read counts [2]: -1.47 | log2 fold change of degron read counts [3]: 0.9 | log2 fold change of degron read counts (compound: thalidomide): 1.53

FWCEICGAGFTQKGNLLRHIKL [46F_47W_49E_50I_52G_53A_54G_55F_67L_, Q9UKT9]
log2 fold change of degron read counts [1]: 3.64 | log2 fold change of degron read counts [2]: 2.88 | log2 fold change of degron read counts [3]: 1.29 | log2 fold change of degron read counts (compound: thalidomide): -0.285

FQCEICGAGFTQKGNLLRHIKL [46F_47Q_49E_50I_52G_53A_54G_55F_67L_, Q9UKT9]
log2 fold change of degron read counts [1]: 2.81 | log2 fold change of degron read counts [2]: 1.87 | log2 fold change of degron read counts [3]: 1.48 | log2 fold change of degron read counts (compound: thalidomide): 3.09

FLCEICGAGFTQKGNLLRHIKL [46F_47L_49E_50I_52G_53A_54G_55F_67L_, Q9UKT9]
log2 fold change of degron read counts [1]: 2.55 | log2 fold change of degron read counts [2]: -0.336 | log2 fold change of degron read counts [3]: 1.28 | log2 fold change of degron read counts (compound: thalidomide): 0.798

FGCNICGALFTQKGNLLRHIKL [46F_47G_49N_50I_52G_53A_54L_55F_67L_, Q9UKT9]
log2 fold change of degron read counts [1]: -0.269 | log2 fold change of degron read counts [2]: 0.462 | log2 fold change of degron read counts [3]: 1.6 | log2 fold change of degron read counts (compound: thalidomide): -0.293
